DAT uptake mod: human DAT dopamine uptake with cocaine, either direction | Q01959 | LLC-PK1 hDAT cells, [14C]-dopamine uptake with cocaine IC80; actives deviate in either direction | B-score at 10 µM | 110,000 tested, 1.3% active | AID 449768;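 active means Z score or B-score, a plate-position-corrected score, falls beyond the plate's 99.7% confidence bounds, in either direction; inactive means both scores lie inside the 99.7% bounds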;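 further: scored against the spread of the other compound wells on the same plate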
BAP1 block: inhibitors of human BAP1 deubiquitinase | Q92560 | recombinant BAP1, Ub-AMC hydrolysis fluorescence kinetic; stronger effect = lower value | calls only at 20 µM | 72,000 tested, 0.48% active;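 active means activity remaining at or below 50% of control, provided the compound also passes the data quality filters; inactive means the rest, including low values that fail the filters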;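 further: 100% = DMSO wells rate and 0% = substrate alone blank rate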
D1 mod: allosterically modulates the human D1 dopamine receptor; P21728; HEK293 D1, CRE-luciferase, dopamine EC30 potentiation; actives deviate in either direction; B-score at 10 µM; 58,000 tested, 5.9% active; AID 641;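 active means luminescence count or its row- and column-corrected plate score outside the 99.7% band of the plate's sample wells, on either side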
Target sequence (P21728 whole entry, looked up): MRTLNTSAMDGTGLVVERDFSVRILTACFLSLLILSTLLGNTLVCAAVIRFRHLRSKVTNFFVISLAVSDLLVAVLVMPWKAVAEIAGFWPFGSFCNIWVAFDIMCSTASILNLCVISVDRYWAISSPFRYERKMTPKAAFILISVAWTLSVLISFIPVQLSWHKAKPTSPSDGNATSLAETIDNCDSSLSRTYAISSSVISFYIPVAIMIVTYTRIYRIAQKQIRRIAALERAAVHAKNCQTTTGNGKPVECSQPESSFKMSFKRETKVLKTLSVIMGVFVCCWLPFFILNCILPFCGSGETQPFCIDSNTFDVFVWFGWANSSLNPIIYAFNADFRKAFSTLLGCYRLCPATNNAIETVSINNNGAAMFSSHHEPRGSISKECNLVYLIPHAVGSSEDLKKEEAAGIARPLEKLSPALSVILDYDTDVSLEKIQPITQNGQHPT
* = called active by the depositor; i = inactive; . = no result given; + = active, no number. Many of the other results were omitted from the sample, so hits are more common in it than they were.

SMILES	DAT uptake mod	BAP1 block	D1 mod
COc1cc(OC)cc(C(=O)N2CCN=C2SCc2cccnc2)c1	1.6*	i	0.046
CN1C(=O)C(=O)/C(=C(/O)c2ccc(Cl)cc2)C1c1cccc([N+](=O)[O-])c1 (stereo not drawn)	.	i	.
COc1ccc(OC)c(NC(=O)CN(c2ccc(C)cc2)S(=O)(=O)c2c(C)noc2C)c1	-0.005	i	4.6*
COc1ccccc1NCC(O)Cn1c2ccc(Cl)cc2c2cc(Cl)ccc21 (stereo not drawn)	.	i	.
O=C1CNCc2[nH]c3ccccc3c2N1c1ccccc1	-0.0015	i	1.8
CC(C)(C)CC(=O)Nc1nnc(C(F)(F)F)s1	2.8*	.	.
Cc1nn(C(=O)COc2ccccc2[N+](=O)[O-])c(C)c1Sc1ccc([N+](=O)[O-])cc1	.	i	.
COc1ccc(-c2cc(C)c3c(ccc4ccccc43)n2)cc1	.	i	.
Cc1cc(C)nc(SCC(=O)Nc2ccc(Cl)cn2)n1	.	i	.
COc1ccc(C2C(C(C)=O)=C(C)N=c3s/c(=C\c4cc(C)n(C)c4C)c(=O)n32)c(OC)c1 (stereo not drawn)	0.011	i	0.16
N#CC(c1nc2ccccc2nc1N1CCCCC1)S(=O)(=O)c1ccc(Cl)cc1 (stereo not drawn)	.	+	-2.5*
CSc1nc2sc3c(c2c(=O)n1CCc1ccccc1)CCCC3	.	i	.
O=[n+]1c2c(n([O-])c3cc(Cl)ccc31)CCCC2	0.97*	.	.
N#CN(CC(N)=O)c1nc(N2CCCCC2)nc(N2CCCCC2)n1	0.18	i	1.3
COc1ccc(C(=O)N(c2ccccc2)c2ccc3ccccc3c2)cc1OC	.	i	.
CCc1ccc(NC(=O)c2cc3nc(-c4ccccc4)cc(C)n3n2)cc1	.	i	.
O=S(=O)(NCc1ccc(Cl)cc1)c1cnc[nH]1	-1.3	i	0.27
CC[C@@H](C)C(NC(=O)OC(C)(C)C)c1cn([C@@H](Cc2ccc(O)cc2)C(=O)N2CCN(C(=O)OC(C)(C)C)CC2)nn1 (stereo partly drawn)	2*	.	.
COc1ccc(-n2cnc3ccccc32)cc1	-1.3	.	.
O=C(Nc1ccccc1)C1=C[C@@H](C2CCCCC2)C[C@@H](OCCCCO)O1	-0.33	.	.
c1ccc(-c2nc(CSc3n[nH]c(-c4cccs4)n3)cs2)cc1	4.1*	.	.
Cc1ccsc1C(=O)N1CC(=O)Nc2ccccc21	0.13	i	-0.15
CC(C)c1ccc(-c2nnn(CCC(=O)O)n2)cc1	-0.55	i	-3.6*
Cc1ccc(S(=O)(=O)NC(=O)c2ccc(-c3ccc(-c4ccccc4)cc3)o2)c(C)c1	-2.2*	.	.
CCc1ccc(OCCNc2cc(Cl)ccc2[N+](=O)[O-])cc1	.	i	.
SMILES	DAT uptake mod	BAP1 block	D1 mod
COc1cccc(N2CCN(c3ncnc4c3[nH]c3ccc(F)cc34)CC2C)c1 (stereo not drawn)	0.94	.	-5.2*
COc1ccc(C(=O)c2sc3nc(N)c(C#N)c(-c4ccc(OC)cc4)c3c2N)cc1	.	i	.
CCCCNC(=S)NNC(=O)c1cccnc1	-8.2*	.	.
COc1cc(OC)c(C2SCCN2C(=O)c2cc3ccccc3oc2=O)cc1OC (stereo not drawn)	.	i	.
COc1ccccc1N/C(=N/S(=O)(=O)c1ccc(Cl)cc1)c1ccccc1	-1.2	.	.
COCCn1c(CN2CCN(c3cccc(Cl)c3)CC2)nc2c1c(=O)n(C)c(=O)n2C	-0.072	i	-3.5*
CCOC(=O)c1c(NC(=O)c2ccccc2)sc2c(O)c(CN(CC)CC)ccc12	2.4*	.	.
CCN(CC)S(=O)(=O)c1cc(C(=O)Nc2ccccc2OC)ccc1C	.	i	.
O=c1oc(-c2cccnc2)nc2ccccc12	-0.41	i	-4.5*
CCOc1ccc(C(=O)Nc2ccc3oc(-c4ccc5ccccc5c4)nc3c2)cc1[N+](=O)[O-]	.	i	.
CCOC(=O)c1c(NC(=O)CSc2nnc(C)c(=O)[nH]2)sc2c1CCN(C)C2	.	i	.
Cc1cc(C)c2c(n1)sc1c(N3CCOCC3)ncnc12	.	i	2.8*
COc1cccc2c3c(c(C)nc12)CC(C)O3 (stereo not drawn)	-0.23	i	-3.4*
COc1ccc(C(=O)O/N=C(\C)c2ccccc2)cc1	0.0021	.	.
COc1cccc(-c2nn3c(-c4ccccn4)nnc3s2)c1	0.043	i	.
COc1ccc2nc(NC(=O)C3CCN(S(=O)(=O)c4cccs4)CC3)sc2c1	2.8*	.	.
CCOC(=O)c1c(NC(=O)CN2C(=O)c3ccccc3C2=O)sc2c1CCC2	.	i	.
Cc1[nH]c2ccccc2c1-c1nc2ccccc2[nH]1	-0.19	i	-2.7*
CC(=O)c1cccc(NC(=O)c2nccnc2C(=O)O)c1	-0.58	i	-3.5*
Nc1cc(N)nc(SCCOc2ccccc2F)n1	-0.69	i	-0.063
O=C1CC(c2ccccc2)C(C(=O)Nc2ccccc2F)N1 (stereo not drawn)	.	i	0.051
CCN1CCN(C(c2cccs2)C(C)NS(=O)(=O)c2ccccc2)CC1 (stereo not drawn)	0.4	.	.
